Reference: PubChem BioAssay AID504466 (National Center for Advancing Translational Sciences (NCATS), 2011)
Screen size: about 330,000 compounds; about 4,200 (1.3%) were called active. About 6% were inconclusive and are not listed. The full list was thinned out, with actives kept by preference. Values without a mark were called inactive. The call rests on the fitted dose curve; in most records, active means well fitted activation curve with a large enough effect; inconclusive means small, poorly fitted or top-dose-only effect; inactive means no such curve, though single readings can be large or run the other way.

experiment: qHTS screen for small molecules that induce genotoxicity in human embryonic kidney (HEK293T) cells expressing luciferase-tagged ELG1; settings: HEK293T ELG1-luciferase reporter, luminescence, 16 h; series mostly up to 46 µM; activity change, positive = activation: at the top concentration; further: nearly all actives have a fitted effect of over 60% in size; on activity change, positive = activation: % of control where 0% means no effect
How it was run: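 HEK293T cells expressing luciferase-tagged ELG1 were exposed to compound or DMSO vehicle for 16 hr at 37 °C and 5% CO2. Luciferase activity was then measured with ONE-Glo after 30 min at room temperature.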
Potency means the concentration at half of the fitted maximal effect.

Row | Structure (SMILES) | activity change, positive = activation | Potency
1 | CN(C(=O)c1cccc(NC(=O)C2CCN(C(=O)OC(C)(C)C)CC2)c1)C1CCC1 | -4.07% | 
2 | Cc1noc(C)c1COc1ccc(C(=O)NCCOc2ccccc2)cc1 | 10.2% | 
3 | O=C1/C(=C/c2cccs2)CCc2ccccc21 |  | 8.2 µM (active)
4 | Cc1ccc(-c2cc(C(=O)N3CCc4ccccc4C3)no2)cc1 | 4.79% | 
5 | CS(=O)(=O)c1ccc(C(=O)NNC(=O)c2cccs2)cc1 | 1.1% | 
6 | CCOC(=O)c1ccc(NC(=O)CNC(=O)c2ccco2)cc1 | -0.116% | 
7 | CCCc1cc(C(=O)Nc2ccc(C(=O)OC)cc2)cs1 | 10.2% | 
8 | Cc1ccc(O)c(NC(=O)c2cc(-c3ccco3)on2)c1 |  | 20.6 µM (active)
9 | Cc1ccc(Cl)cc1NC(=O)c1ccccn1 | 5.69% | 
10 | O=C(CCc1ccc(S(=O)(=O)N2CCOCC2)cc1)OCC(=O)c1ccc(Br)cc1 | -0.314% | 
11 | Cc1ccc(C(=O)CSc2ccccc2C(=O)O)cc1 | 12.5% [at 9.26 µM] | 
12 | O=C(Cn1cnc2c(OCc3ccccc3)ncnc21)NCc1nc2ccccc2[nH]1 | -2.59% | 
13 | Cc1cc(CO)nn1-c1ccc([N+](=O)[O-])cc1 | -0.0391% | 
14 | COc1ccc(C)cc1NC(=O)CSc1cccc[n+]1[O-] | 5.29% | 
15 | COc1ccc(Cl)cc1NC(=O)COC(=O)c1ccc(Br)o1 | 1.48% | 
16 | CS(=O)(=O)N1CCC(C(=O)N2CCN(c3ccccc3)CC2)CC1 | 21.4% | 
17 | CC1Sc2ccc(C(=O)NCc3ccccc3Cl)cc2NC1=O (centres undefined) | 2.84% | 
18 | COc1cc(/C=N\Nc2nc(-c3cccs3)c(NC(C)=O)s2)ccc1O | -3.28% | 
19 | CCCCN1Cc2c(nc3cc(-c4ccccc4)[nH]n3c2=O)C1=O | 3.81% | 
20 | Cn1c(SCC(=O)N2CCCC2)nnc1-c1cccs1 | 6.12% | 
21 | COc1cccc(C(=O)Nc2nnc(S(=O)(=O)N(C)c3ccccc3)s2)c1 | -1.42% | 
22 | CC(C)C(=O)Nc1ccc2c(c1)oc1ccccc12 |  | 4.11 µM (active)
23 | COc1ccc(-c2noc(-c3ccc(C)cc3)n2)cc1 |  | 3.66 µM (active)
24 | CCCCSc1nnc(-c2ccc(C)cc2)o1 |  | 2.06 µM (active)
25 | COc1ccc(C(=O)COC(=O)CN2C(=O)C3CC=CCC3C2=O)c(OC)c1 (centres undefined) | 10.6% | 

Row | Structure (SMILES) | activity change, positive = activation | Potency
26 | O=C(CNC(=O)c1ccc(F)cc1)c1ccccc1 |  | 8.2 µM (active)
27 | Nc1ccc(S(=O)(=O)Nc2nccc(/C=C/c3ccc(Br)s3)n2)cc1 | 2.69% | 
28 | C/C(CC(=O)Nc1ccc(N(C)C)cc1)=N\NC(=O)c1ccccc1F | 12.6% | 
29 | COc1cc(NC(=O)COC(=O)c2cc(S(=O)(=O)N3CCOCC3)ccc2F)cc(OC)c1 | 1.61% | 
30 | Cc1cc(N=Nc2ccc3ccccc3c2)ccc1O |  | 7.3 µM (active)
31 | CCOC(=O)CSc1nnc(NC(=O)c2cccc(S(=O)(=O)N3CCCC3)c2)s1 | -2.46% | 
32 | COc1ccc(-c2sc3ccccc3c2-c2ccc(OCCN3CCOCC3)cc2)cc1 | -2.58% | 
33 | C=CCC[C@@H](Cc1ccc(F)cc1)C(=O)O[C@H](CNC(=O)[C@H](CC=C)CC(=O)N(CCO)Cc1ccccc1)c1ccccc1 | -10.3% | 
34 | CC[C@]12c3[nH]c4cc(CCC(=O)N(C)C)ccc4c3CCN1C(=O)[C@@H](CC(=O)NCCCN(C)C)C[C@@H]2C(=O)N1CCN(C(=O)c2ccco2)CC1 | -3.3% | 
35 | O=C1NC(Cc2ccc(O)cc2)c2nc3ccc(Cl)cc3c(=O)n2-c2ccccc21 (centres undefined) | -0.0778% | 
36 | Cc1c(C(=O)Nc2ccccc2)sc2nc3n(c(=O)c12)CCCCC3 | 10.3% | 
37 | COc1cccc(NC(=O)COc2cccnc2[N+](=O)[O-])c1 | 14.2% | 
38 | O=C(CCc1ccccc1)Nc1cccc(-c2nnc(-c3ccco3)o2)c1 | -6.33% | 
39 | COc1cc(OC)c2c(-c3cccc(-c4cccc(N)c4)c3)cc(=O)oc2c1 | 15.5% | 
40 | CC(OC(=O)c1ccc([N+](=O)[O-])cc1)C(=O)NCC1CCCCC1 (centres undefined) | -1.47% | 
41 | C=CCC[C@@H](Cc1ccc(F)cc1)C(=O)OC[C@H](Cc1c[nH]c2ccccc12)NC(=O)[C@@H](CC=C)CC(=O)N(CCO)Cc1ccccc1 | -11% | 
42 | Cc1ccc(-n2cc3ccc([N+](=O)[O-])cc3n2)cc1 |  | 2.91 µM (active)
43 | O=C1/C(=C\Nc2ccccc2)CCN1c1ncccn1 |  | 11.6 µM (active)
44 | COc1cccc(OCC(=O)Nc2ccccc2C(N)=O)c1 |  | 5.17 µM (active)
45 | O=C(c1cnccn1)N1CCN(S(=O)(=O)c2cccc(Cl)c2)CC1 | 1.23% | 
46 | CC1CN(C(=S)SCC(=O)c2ccccc2)CC(C)O1 (centres undefined) | 14.6% | 
47 | CC(=O)Nc1ccc(S(=O)(=O)NCC(=O)OCC(=O)c2ccc[nH]2)cc1 | 0.0742% | 
48 | O=C(Nc1ccc2oc(-c3ccc4ccccc4c3)nc2c1)c1cccs1 |  | 2.91 µM (active)
49 | COc1ccc(C2=Nn3c(nnc3-c3ccccc3OC)SC2)cc1OC1CCCC1 | -7.28% | 
